# Records with an inconclusive call do not appear. Active and inactive are the calls of the source. How the source made its calls: active means hit-call score of the fitted dose curve at least 0.9, where 1 is the maximum; inconclusive means response in the unintended direction; inactive means score below 0.9.
# Target: human CYP1B1, CYP1B1 (gene 1545) (UniProt Q16678)
# Test: NVS_ADME_hCYP1B1: NovaScreen (NVS) CYP450-related Enzyme Activity (ADME) Assay for human CYP1B1
# Description: NVS_ADME_hCYP1B1 is a biochemical, single-readout assay that uses extracted gene-proteins in a cell-free assay. Measurements were taken 1 hour after chemical dosing in a 96-well plate.NVS_ADME_hCYP1B1 is one of one assay component(s) measured or calculated from the NVS_ADME_hCYP1B1 assay. It is designed to make measurements of enzyme activity, a form of enzyme reporter, as detected with fluorescence intensity signals by Fluorescence technology.Data from the assay component NVS_ADME_hCYP1B1 was analyzed into 1 assay endpoint. This assay endpoint, NVS_ADME_hCYP1B1, was analyzed in the positive analysis fitting direction relative to Acetonitrile as the negative control and baseline of activity. Using a type of enzyme reporter, loss-of-signal activity can be used to understand changes in the enzymatic activity as they relate to the gene CYP1B1. Furthermore, this assay endpoint can be referred to as a primary readout, because this assay has produced multiple assay endpoints where this one serves a enzymatic activity function. To generalize the intended target to other relatable targets, this assay endpoint is annotated to the cyp intended target family, where the subfamily is xenobiotic metabolism. […]
# human CYP1B1, CYP1B1 (gene 1545), sequence (Q16678 whole entry, looked up): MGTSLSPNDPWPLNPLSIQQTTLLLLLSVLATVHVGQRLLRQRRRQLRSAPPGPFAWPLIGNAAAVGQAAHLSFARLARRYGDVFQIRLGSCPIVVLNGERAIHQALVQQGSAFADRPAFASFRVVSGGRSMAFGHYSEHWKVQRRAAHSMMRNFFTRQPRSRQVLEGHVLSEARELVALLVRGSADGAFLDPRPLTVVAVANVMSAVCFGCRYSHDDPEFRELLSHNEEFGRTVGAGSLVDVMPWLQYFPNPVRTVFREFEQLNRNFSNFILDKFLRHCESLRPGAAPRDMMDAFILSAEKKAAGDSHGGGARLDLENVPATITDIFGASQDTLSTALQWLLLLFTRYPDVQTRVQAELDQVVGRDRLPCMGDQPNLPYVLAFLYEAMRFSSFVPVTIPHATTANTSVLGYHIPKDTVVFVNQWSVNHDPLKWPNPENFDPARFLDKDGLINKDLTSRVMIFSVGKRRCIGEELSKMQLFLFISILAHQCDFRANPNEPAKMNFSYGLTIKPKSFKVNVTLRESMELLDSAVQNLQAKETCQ
row,SMILES,AC50
1,C#CCOC(=O)[C@@H](C)Oc1ccc(Oc2ncc(Cl)cc2F)cc1,2.14 µM (active)
2,c1ccc2[nH]c(-c3cscn3)nc2c1,6.26 µM (active)
